In PubChem BioAssay:
Calls of active or inactive are those of the source. Unless noted, no rule for the calls is given here.

Assays:
[1] = test system: XIP peptide (Xip251-270) binding; assay: XIP fragment 251-270 binding compounds – biochemical, small-molecule microarray, fluorescence 635/667 nm, 0.1 µg/mL protein, primary screen (AID 1182); conditions: fluorescent protein binding, 635 nm, higher = more signal, called active from +8 up or from −8 down
XIP peptide (Xip251-270) = assay: compounds binding XIP fragment 251-270 – biochemical, small-molecule microarray, fluorescence 635/667 nm, 0.5 µg/mL protein, primary screen (AID 1183); conditions: fluorescence 635 nm, higher = more signal
[2] = blood-stage malaria parasite viability loss – strain 3D7, DAPI fluorescence, 100 nL, primary screen (AID 1184);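 also: parasites grown inside human red blood cells in medium with human serum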; conditions: P. falciparum 3D7 growth, 3 d, higher = more signal
[3] = molecular target: Homeobox protein Hox-A13 (Mus musculus) (UniProt Q62424); assay: disruptors of Hoxa13 oligonucleotide interaction – biochemical, fluorescence polarization, labeled oligonucleotide, primary screen (AID 1185); conditions: Hoxa13:DNA binding, 15 min, higher = more signal, called active from +8 up or from −8 down
[4] = blockers of DNA damage checkpoint Chk1 activation – imaging, HeLa, hydroxyurea, phospho-Chk1 antibody, percent positive cells, primary screen (AID 1186); conditions: hydroxyurea-induced phospho-Chk1 immunofluorescence imaging, higher = more signal
[5] = blockers of DNA damage checkpoint Chk1 activation – imaging, HeLa, hydroxyurea, phospho-Chk1 nuclear intensity, primary screen (AID 1187); conditions: hydroxyurea-induced phospho-Chk1 immunofluorescence imaging, higher = more signal

Chain of Homeobox protein Hox-A13 (Mus musculus) (Q62424 whole entry, looked up): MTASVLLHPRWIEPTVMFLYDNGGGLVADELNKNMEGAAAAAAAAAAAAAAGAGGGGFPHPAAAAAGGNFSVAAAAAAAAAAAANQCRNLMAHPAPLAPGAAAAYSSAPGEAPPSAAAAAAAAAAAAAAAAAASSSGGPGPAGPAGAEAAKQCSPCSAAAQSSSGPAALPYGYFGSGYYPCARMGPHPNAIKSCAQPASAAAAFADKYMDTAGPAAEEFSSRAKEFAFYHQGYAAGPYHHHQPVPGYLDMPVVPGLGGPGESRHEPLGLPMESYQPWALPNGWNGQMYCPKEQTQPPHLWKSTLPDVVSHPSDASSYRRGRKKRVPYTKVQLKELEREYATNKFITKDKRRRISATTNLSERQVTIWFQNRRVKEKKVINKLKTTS

| SMILES | composite z-score [1] | composite z-score (XIP peptide (Xip251-270)) | z-score [2] | z-score [3] | z-score [4] | z-score [5] |
| --- | --- | --- | --- | --- | --- | --- |
| COC(=O)CCCCCCC(=O)Nc1ccc(NC(=O)CCCC[P+](c2ccccc2)(c2ccccc2)c2ccccc2)cc1 | -0.369 (inactive) | 0.102 | -1.46 | -1.31 (inactive) | -0.917 (inactive) | -1.21 (inactive) |
| COC(=O)[C@@]1(Cc2ccccc2)[C@H]2c3cc(C(=O)N(C)C)n(CCc4ccc(O)c(OC)c4)c3C[C@H]2CN1C(=O)c1ccccc1 | 0.132 (inactive) | -0.358 | 0.692 | -0.394 (inactive) | 0.727 (inactive) | 0.652 (inactive) |
| CCCCO[C@H]1C[C@H]2C(I)=C[C@@H]1C(=O)[C@]21CO1 | -0.178 (inactive) | 0.08 | 1.06 | -1.07 (inactive) | 0.187 (inactive) | -0.0533 (inactive) |
| COC(=O)c1c2oc(c1C(=O)OC)C(=O)N(C)Cc1cn(nn1)C[C@H](Cc1ccccc1)NC(=O)N[C@H](CO)CC2 | 0.15 (inactive) | -0.374 | -0.38 | -1.66 (inactive) | 0.453 (inactive) | 0.723 (inactive) |
| C=CCOC(=O)[C@H]1[C@@H]2C(=O)O[C@@H](c3ccccc3)[C@@H](c3ccccc3)N2[C@@H](c2ccc(OCCOC(=O)[C@@H]3C[C@@H]4C(=O)N[C@@H](CCCCN(C)C)C(=O)N4[C@@H]3c3ccc(O)cc3)cc2)[C@]12C(=O)Nc1ccccc12 | 2.41 (inactive) | 0.878 | 0.0953 | 4.03 (inactive) | -0.768 (inactive) | -0.475 (inactive) |
| [N-]=[N+]=Nc1ccccc1[C@@H]1OC(c2ccc(OCCCO)cc2)=N[C@]1(Cc1ccccc1)C(=O)NCC(O)CO (some centres undefined) | 2.53 (inactive) | 0.747 | -2.14 | -3.18 (inactive) | -0.358 (inactive) | -0.228 (inactive) |
| CCOC(=O)c1ccc(NC(=O)O[C@H]2[C@H](OC(=O)Nc3ccc4c(c3)OCO4)[C@H](OC(=O)Nc3ccc4c(c3)OCO4)[C@@H](OC)O[C@@H]2CO)cc1 | 1.4 (inactive) | 0.863 | -2.28 | -6.83 (inactive) | -0.306 (inactive) | 0.101 (inactive) |
| CCCCN1CC=CC23O[C@@H]4/C=C\CCC(C)OC(=O)C4[C@H]2C(=O)N(C(CO)C(C)C)[C@@H]3C1=O (some centres undefined) | 0.743 (inactive) | 0.844 | -0.36 | -5.09 (inactive) | -0.428 (inactive) | -0.543 (inactive) |
| CCOC(=O)[C@H]1[C@@H]2C(=O)N3CCC[C@H]3[C@H](O[Si](C(C)C)(C(C)C)C(C)C)[C@H]2C=C2CCN(S(=O)(=O)c3ccc(C)cc3)C[C@H]21 | 0.0514 (inactive) | 0.589 | -2.23 | -4.48 (inactive) | 0.186 (inactive) | -0.0427 (inactive) |
| [N-]=[N+]=Nc1ccccc1C[C@]1(C(=O)N2CCOCC2)N=C(c2ccc(OCCCO)cc2)O[C@H]1c1ccccc1 | 0.511 (inactive) | 0.748 | -2.03 | -5.32 (inactive) | -0.47 (inactive) | -0.106 (inactive) |
| COc1ccc([Si](C)(C)[C@@H]2[C@@H](CCn3cc([C@H](O)c4ccccc4)nn3)O[C@]3(C(=O)N(Cc4ccc(N5CCC5=O)cc4)c4ccccc43)[C@H]2C)cc1 | -0.325 (inactive) | 0.641 | -2.47 | -2.32 (inactive) | -0.169 (inactive) | 0.663 (inactive) |
| CCCC[C@@H]1C[C@H]1[C@@H](NC(=O)Cc1ccccc1)c1ccc(-c2ccccc2)cc1 | 0.33 (inactive) | -0.135 | -0.456 | -0.559 (inactive) | -0.584 (inactive) | -0.541 (inactive) |
| COc1ccc([Si](C)(C)[C@@H]2[C@@H](CC(=O)N(CCO)Cc3ccccc3)O[C@]3(C(=O)N(c4ccccc4)c4ccccc43)[C@H]2C)cc1 | 0.153 (inactive) | 0.38 | -2.54 | -5.59 (inactive) | -1.11 (inactive) | -0.327 (inactive) |
| CCOC(=O)C1=CC[C@@H](c2ccccc2C(F)(F)F)N(S(=O)(=O)c2ccc(C)cc2)[C@H]1c1ccc(C#N)cc1 | 0.205 (inactive) | 0.534 | -2.2 | -0.224 (inactive) | 0.479 (inactive) | -0.581 (inactive) |
| COCCOC(=O)N1C(=O)[C@@]2(c3cc(C#CCNC(N)=O)ccc31)[C@H](C(=O)N1CCc3cc(OC)c(OC)cc3C1)[C@H]1C(=O)O[C@H](c3ccccc3)[C@H](c3ccccc3)N1[C@@H]2c1ccccc1OCCO | 1.53 (inactive) | 0.498 | -2.2 | 0.577 (inactive) | 0.0782 (inactive) | 0.147 (inactive) |
| COCCOC(=O)N1C(=O)[C@@]2(c3ccccc31)[C@H](C(=O)N1CCN(c3ncccn3)CC1)[C@H]1C(=O)O[C@H](c3ccccc3)[C@H](c3ccccc3)N1[C@@H]2c1ccc(O)cc1 | 0.43 (inactive) | 0.854 | -1.55 | -0.883 (inactive) | 0.172 (inactive) | 0.371 (inactive) |
| C=C(C(=O)CC[C@@H](OC(C)=O)c1ccc(CO)o1)C(C)C | 0.164 (inactive) | 0.656 | -0.14 | -4.08 (inactive) | 0.257 (inactive) | 0.636 (inactive) |

| SMILES | composite z-score [1] | composite z-score (XIP peptide (Xip251-270)) | z-score [2] | z-score [3] | z-score [4] | z-score [5] |
| --- | --- | --- | --- | --- | --- | --- |
| C=CCC(OC(C)=O)[C@@H]1[C@@H](N(Cc2cc3ccccc3o2)C(=O)Cc2ccc(F)cc2)c2cc(OCCCO)ccc2N1C(=O)c1ccc2ccccc2c1 (some centres undefined) | -0.231 (inactive) | -0.271 | 1.15 | -1.95 (inactive) | 0.608 (inactive) | 0.308 (inactive) |
| N#Cc1ccc(C(O)C2C=CC3C(=O)N(c4ccccc4)C(=O)C3N2Nc2ccccc2)cc1 (centres undefined) | 0.294 (inactive) | 0.108 | -0.605 | -1.94 (inactive) | -0.18 (inactive) | -0.383 (inactive) |
| CCOC(=O)c1ccc(NC(=O)O[C@H]2[C@H](OC(=O)Nc3ccc4c(c3)OCO4)[C@@H](OC(=O)Nc3ccc4c(c3)OCO4)[C@@H](OC)O[C@@H]2CO)cc1 | 1.15 (inactive) | 0.894 | -2.42 | -8.16 (active) | -0.301 (inactive) | -0.0975 (inactive) |
| COC(=O)C(CC#Cc1ccc2c(c1)[C@]1(C(=O)N2)[C@H](c2ccccc2OCCO)N2[C@H](c3ccccc3)[C@H](c3ccccc3)OC(=O)[C@H]2[C@@H]1C(=O)NC[C@H](O)c1ccccc1)C(=O)OC | 1.8 (inactive) | 0.777 | -2.22 | -1.59 (inactive) | -0.124 (inactive) | -0.553 (inactive) |
| COc1ccc([Si](C)(C)[C@H]2[C@H](CCO)O[C@@]3(C(=O)N(Cc4cccc(N5C(=O)COc6ccccc65)c4)c4ccccc43)[C@@H]2C)cc1 | 0.595 (inactive) | 0.649 | -2.8 | -1.2 (inactive) | -0.327 (inactive) | 0.208 (inactive) |
| C=C(C)C1CCC(C(O)C2C=CC3C(=O)N(C)C(=O)C3N2N2CCCCC2)CC1 (centres undefined) | 0.763 (inactive) | 0.622 | -0.122 | -5.66 (inactive) | 0.692 (inactive) | 0.133 (inactive) |
| CC=CC(O)C1C=CC2C(=O)N(c3ccccc3)C(=O)C2N1Nc1ccccc1F (centres undefined) | 0.147 (inactive) | 0.744 | -0.48 | -3.7 (inactive) | 0.0921 (inactive) | -0.305 (inactive) |
| CCCCC(=C=CC[C@@H](O)c1ccccc1OCCO)C[C@@H](O)COCc1ccccc1 | -0.175 (inactive) | 0.868 | -1.67 | -4.72 (inactive) | 0.193 (inactive) | 1.06 (inactive) |
| CC1CC/C=C\[C@H]2OC34C=CCN(c5ccc(Cl)cc5)C(=O)[C@H]3N(CCCCCO)C(=O)[C@]4(C)C2C(=O)O1 (some centres undefined) | -0.546 (inactive) | -0.613 | -0.396 | -4.96 (inactive) | 1 (inactive) | 0.917 (inactive) |
| CCC(CC)C(O)C1C=CC2C(=O)N(c3ccccc3)C(=O)C2N1Nc1ccc(C(C)C)cc1 (centres undefined) | 0.0969 (inactive) | 0.586 | -0.615 | -3.2 (inactive) | -0.681 (inactive) | -0.765 (inactive) |
| O=C(NCCCCCNC(=O)/C(Cc1ccccc1)=N/O)OCc1ccccc1 | -0.333 (inactive) | 0.132 | -1.94 | -4.08 (inactive) | -0.466 (inactive) | 0.238 (inactive) |
| O=C(NCC(F)(F)F)[C@@H]1c2ccccc2C(=O)N(Cc2ccccc2C(F)(F)F)[C@H]1c1ccc(CO)cc1 | 0.774 (inactive) | 0.374 | -0.485 | -2.95 (inactive) | 0.0364 (inactive) | -0.0409 (inactive) |
| C[N+](C)(C)CCCCCCNC(=O)[C@H]1C[C@H]2C(=O)N[C@@H](Cc3ccccc3)C(=O)N2[C@H]1c1ccc(O)cc1 | 0.901 (inactive) | 0.5 | 0.0933 | -3.23 (inactive) | 0.141 (inactive) | 0.14 (inactive) |
| COCCCNC(=O)[C@@]1(Cc2ccccc2N=[N+]=[N-])COC(c2ccc(OCCCO)cc2)=N1 | 1 (inactive) | 0.626 | -2.06 | -5.18 (inactive) | -0.0232 (inactive) | -0.101 (inactive) |
| C=C(/C(=C/C[C@H](OC(C)=O)c1ccccc1OCCO)c1cc(C(=O)OC)ccc1OC)C(C)C | -0.2 (inactive) | -0.239 | -2.42 | -4.07 (inactive) | -0.0815 (inactive) | -0.292 (inactive) |
| COCCCNC(=O)[C@@]1(Sc2ccc(C)cc2)CC(=O)N(C2CCCCC2)[C@@H]1c1ccc(CO)cc1 | -0.0795 (inactive) | 0.421 | -0.715 | -3.21 (inactive) | 0.317 (inactive) | 0.592 (inactive) |
| C=CCC(OC(C)=O)[C@@H]1[C@@H](N(Cc2cc3ccccc3o2)C(=O)c2ccc(-c3ccccc3)cc2)c2cc(OCCCO)ccc2N1C(=O)c1ccc2ccccc2c1 (some centres undefined) | -0.252 (inactive) | -0.273 | -1.41 | -0.926 (inactive) | 0.347 (inactive) | 0.433 (inactive) |
